ChEMBL document CHEMBL1961873, “Compounds: GSK PKIS; Assays: Nanosyn kinase panel” (2012)

Key:
[1] = molecular target: RAC-alpha serine/threonine-protein kinase (Homo sapiens) (UniProt P31749); settings: at 0.1 µM
[2] = molecular target: RAC-alpha serine/threonine-protein kinase (Homo sapiens) (UniProt P31749); settings: at 1 µM
[3] = molecular target: RAC-beta serine/threonine-protein kinase (Homo sapiens) (UniProt P31751); settings: at 0.1 µM
[4] = molecular target: RAC-beta serine/threonine-protein kinase (Homo sapiens) (UniProt P31751); settings: at 1 µM
[5] = molecular target: RAC-gamma serine/threonine-protein kinase (Homo sapiens) (UniProt Q9Y243); settings: at 0.1 µM
[6] = molecular target: RAC-gamma serine/threonine-protein kinase (Homo sapiens) (UniProt Q9Y243); settings: at 1 µM
[7] = molecular target: G protein-coupled receptor kinase 6 (Homo sapiens) (UniProt P43250); settings: at 0.1 µM
[8] = molecular target: G protein-coupled receptor kinase 6 (Homo sapiens) (UniProt P43250); settings: at 1 µM
[9] = molecular target: T1, Rhodopsin kinase GRK7 (Homo sapiens) (UniProt Q8WTQ7); settings: at 0.1 µM
T1 sequence (whole entry): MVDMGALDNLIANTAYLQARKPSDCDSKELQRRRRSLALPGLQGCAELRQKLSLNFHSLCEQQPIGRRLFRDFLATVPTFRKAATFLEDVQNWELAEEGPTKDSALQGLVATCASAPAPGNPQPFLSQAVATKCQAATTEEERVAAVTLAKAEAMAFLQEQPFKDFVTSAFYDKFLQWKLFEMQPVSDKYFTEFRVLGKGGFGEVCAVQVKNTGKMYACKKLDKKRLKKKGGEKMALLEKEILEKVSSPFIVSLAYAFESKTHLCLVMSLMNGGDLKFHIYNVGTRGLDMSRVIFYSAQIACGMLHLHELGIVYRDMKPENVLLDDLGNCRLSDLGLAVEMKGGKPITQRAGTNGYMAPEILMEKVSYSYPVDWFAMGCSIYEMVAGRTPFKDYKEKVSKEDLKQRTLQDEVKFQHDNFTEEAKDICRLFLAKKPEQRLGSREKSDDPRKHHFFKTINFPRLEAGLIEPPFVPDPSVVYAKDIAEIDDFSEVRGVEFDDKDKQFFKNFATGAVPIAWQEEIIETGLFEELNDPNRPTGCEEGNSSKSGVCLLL

[10] = molecular target: T1, Rhodopsin kinase GRK7 (Homo sapiens); settings: at 1 µM
[11] = molecular target: Serine/threonine-protein kinase MRCK alpha (Homo sapiens) (UniProt Q5VT25); settings: at 0.1 µM
[12] = molecular target: Serine/threonine-protein kinase MRCK alpha (Homo sapiens) (UniProt Q5VT25); settings: at 1 µM
[13] = molecular target: Serine/threonine-protein kinase MRCK beta (Homo sapiens) (UniProt Q9Y5S2); settings: at 0.1 µM
[14] = molecular target: Serine/threonine-protein kinase MRCK beta (Homo sapiens) (UniProt Q9Y5S2); settings: at 1 µM
[15] = molecular target: Ribosomal protein S6 kinase alpha-5 (Homo sapiens) (UniProt O75582); settings: at 0.1 µM
[16] = molecular target: Ribosomal protein S6 kinase alpha-5 (Homo sapiens) (UniProt O75582); settings: at 1 µM
[17] = molecular target: Ribosomal protein S6 kinase alpha-4 (Homo sapiens) (UniProt O75676); settings: at 0.1 µM
[18] = molecular target: Ribosomal protein S6 kinase alpha-4 (Homo sapiens) (UniProt O75676); settings: at 1 µM
[19] = molecular target: Ribosomal protein S6 kinase beta-1 (Homo sapiens) (UniProt P23443); settings: at 0.1 µM
[20] = molecular target: Ribosomal protein S6 kinase beta-1 (Homo sapiens) (UniProt P23443); settings: at 1 µM

Serine/threonine-protein kinase MRCK alpha (Homo sapiens), sequence (Q5VT25 whole entry): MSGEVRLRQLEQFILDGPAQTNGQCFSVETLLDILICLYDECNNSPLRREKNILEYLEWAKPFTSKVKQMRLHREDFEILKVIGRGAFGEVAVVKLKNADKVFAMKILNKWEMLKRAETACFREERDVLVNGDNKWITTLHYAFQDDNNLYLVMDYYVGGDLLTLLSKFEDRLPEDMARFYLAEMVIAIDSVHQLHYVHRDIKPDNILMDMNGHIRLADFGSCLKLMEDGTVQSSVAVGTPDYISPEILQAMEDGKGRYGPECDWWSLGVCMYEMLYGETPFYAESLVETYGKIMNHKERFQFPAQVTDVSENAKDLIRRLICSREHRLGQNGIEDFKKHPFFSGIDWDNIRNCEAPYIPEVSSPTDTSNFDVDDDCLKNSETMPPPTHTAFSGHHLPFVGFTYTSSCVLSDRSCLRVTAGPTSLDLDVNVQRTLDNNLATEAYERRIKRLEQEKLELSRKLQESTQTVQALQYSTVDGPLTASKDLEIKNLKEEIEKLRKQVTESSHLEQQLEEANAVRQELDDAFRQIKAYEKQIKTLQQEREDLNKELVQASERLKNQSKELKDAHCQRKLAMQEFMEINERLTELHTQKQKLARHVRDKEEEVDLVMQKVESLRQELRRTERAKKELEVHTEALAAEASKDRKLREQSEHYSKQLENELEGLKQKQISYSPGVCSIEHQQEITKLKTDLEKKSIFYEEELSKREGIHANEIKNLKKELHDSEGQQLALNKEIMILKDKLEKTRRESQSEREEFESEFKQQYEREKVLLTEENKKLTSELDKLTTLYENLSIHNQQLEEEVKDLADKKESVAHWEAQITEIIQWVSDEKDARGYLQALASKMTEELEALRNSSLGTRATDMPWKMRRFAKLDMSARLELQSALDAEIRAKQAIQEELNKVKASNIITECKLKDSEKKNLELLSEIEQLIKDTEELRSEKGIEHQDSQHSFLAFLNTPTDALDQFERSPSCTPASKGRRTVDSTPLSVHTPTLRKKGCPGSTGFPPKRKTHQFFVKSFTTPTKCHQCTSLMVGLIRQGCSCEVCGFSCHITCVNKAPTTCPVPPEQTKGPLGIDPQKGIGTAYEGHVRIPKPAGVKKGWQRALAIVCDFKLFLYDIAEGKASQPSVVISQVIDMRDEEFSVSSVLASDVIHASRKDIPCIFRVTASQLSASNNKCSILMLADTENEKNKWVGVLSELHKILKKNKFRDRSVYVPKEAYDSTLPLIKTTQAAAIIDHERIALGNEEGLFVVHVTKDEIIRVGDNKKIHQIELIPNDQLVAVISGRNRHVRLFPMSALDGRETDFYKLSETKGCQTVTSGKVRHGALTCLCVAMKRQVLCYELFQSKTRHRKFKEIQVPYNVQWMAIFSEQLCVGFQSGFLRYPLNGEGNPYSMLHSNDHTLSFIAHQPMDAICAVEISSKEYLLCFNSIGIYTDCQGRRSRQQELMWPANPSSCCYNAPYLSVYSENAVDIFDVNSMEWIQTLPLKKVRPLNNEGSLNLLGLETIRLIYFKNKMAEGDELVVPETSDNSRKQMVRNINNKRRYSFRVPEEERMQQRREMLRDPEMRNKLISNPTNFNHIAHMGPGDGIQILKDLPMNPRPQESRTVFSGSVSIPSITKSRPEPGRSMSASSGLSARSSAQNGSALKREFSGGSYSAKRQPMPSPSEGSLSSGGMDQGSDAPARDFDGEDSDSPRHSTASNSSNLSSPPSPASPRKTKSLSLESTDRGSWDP
Ribosomal protein S6 kinase beta-1 (Homo sapiens), sequence (P23443 whole entry, looked up): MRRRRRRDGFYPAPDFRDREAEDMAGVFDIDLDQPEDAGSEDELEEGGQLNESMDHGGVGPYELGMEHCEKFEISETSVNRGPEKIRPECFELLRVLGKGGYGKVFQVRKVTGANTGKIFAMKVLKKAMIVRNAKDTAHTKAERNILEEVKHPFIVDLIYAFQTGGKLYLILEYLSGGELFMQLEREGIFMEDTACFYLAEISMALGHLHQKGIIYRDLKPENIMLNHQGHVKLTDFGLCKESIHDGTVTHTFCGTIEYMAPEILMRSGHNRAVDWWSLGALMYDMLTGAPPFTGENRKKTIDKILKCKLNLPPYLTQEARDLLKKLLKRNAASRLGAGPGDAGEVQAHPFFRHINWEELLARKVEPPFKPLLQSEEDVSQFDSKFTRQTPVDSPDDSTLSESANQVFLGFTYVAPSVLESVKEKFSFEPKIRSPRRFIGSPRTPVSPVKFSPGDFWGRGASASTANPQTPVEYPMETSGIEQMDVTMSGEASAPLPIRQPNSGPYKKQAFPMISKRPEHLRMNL
Serine/threonine-protein kinase MRCK beta (Homo sapiens), sequence (Q9Y5S2 whole entry): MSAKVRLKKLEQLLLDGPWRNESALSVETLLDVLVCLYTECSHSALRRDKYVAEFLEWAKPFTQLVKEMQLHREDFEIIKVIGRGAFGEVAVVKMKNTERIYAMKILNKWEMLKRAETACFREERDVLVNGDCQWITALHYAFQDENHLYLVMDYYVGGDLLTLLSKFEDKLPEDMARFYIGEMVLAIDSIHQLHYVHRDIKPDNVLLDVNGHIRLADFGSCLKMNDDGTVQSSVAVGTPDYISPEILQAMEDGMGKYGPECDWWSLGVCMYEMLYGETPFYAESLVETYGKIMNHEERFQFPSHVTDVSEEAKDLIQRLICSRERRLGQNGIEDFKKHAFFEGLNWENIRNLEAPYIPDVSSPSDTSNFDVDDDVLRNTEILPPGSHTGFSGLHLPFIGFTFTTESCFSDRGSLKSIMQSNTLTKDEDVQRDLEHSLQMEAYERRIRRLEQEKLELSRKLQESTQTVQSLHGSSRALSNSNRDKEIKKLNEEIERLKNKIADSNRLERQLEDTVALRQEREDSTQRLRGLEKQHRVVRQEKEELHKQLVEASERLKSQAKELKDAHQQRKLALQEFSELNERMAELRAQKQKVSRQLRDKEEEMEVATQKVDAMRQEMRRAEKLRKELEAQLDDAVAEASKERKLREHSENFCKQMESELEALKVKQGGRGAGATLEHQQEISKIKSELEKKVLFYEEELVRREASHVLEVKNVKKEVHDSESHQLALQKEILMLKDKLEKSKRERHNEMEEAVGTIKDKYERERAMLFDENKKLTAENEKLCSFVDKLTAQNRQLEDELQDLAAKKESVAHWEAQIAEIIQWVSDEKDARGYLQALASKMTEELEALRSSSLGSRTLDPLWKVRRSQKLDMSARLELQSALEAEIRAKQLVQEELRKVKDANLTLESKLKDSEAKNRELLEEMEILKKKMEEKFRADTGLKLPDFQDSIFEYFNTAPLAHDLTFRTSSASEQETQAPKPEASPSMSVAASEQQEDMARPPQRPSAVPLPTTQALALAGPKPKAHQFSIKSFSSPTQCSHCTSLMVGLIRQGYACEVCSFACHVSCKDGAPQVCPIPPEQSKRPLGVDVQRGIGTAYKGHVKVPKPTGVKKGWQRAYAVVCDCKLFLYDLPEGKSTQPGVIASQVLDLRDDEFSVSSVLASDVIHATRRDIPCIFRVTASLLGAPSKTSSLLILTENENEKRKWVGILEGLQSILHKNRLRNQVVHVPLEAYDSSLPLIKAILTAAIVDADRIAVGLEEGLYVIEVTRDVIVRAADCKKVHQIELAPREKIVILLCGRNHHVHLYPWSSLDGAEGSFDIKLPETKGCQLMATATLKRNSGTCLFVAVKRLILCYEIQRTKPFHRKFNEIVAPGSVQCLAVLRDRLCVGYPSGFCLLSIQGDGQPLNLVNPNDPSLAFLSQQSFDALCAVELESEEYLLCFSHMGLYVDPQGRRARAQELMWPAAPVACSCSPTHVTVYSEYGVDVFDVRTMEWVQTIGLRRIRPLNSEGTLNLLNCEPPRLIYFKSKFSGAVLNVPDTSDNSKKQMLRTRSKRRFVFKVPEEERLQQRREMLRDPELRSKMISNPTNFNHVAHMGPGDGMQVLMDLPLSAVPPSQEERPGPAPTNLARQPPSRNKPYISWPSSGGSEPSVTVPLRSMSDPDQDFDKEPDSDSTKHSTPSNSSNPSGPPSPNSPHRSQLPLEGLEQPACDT
Ribosomal protein S6 kinase alpha-4 (Homo sapiens), sequence (O75676 whole entry, looked up): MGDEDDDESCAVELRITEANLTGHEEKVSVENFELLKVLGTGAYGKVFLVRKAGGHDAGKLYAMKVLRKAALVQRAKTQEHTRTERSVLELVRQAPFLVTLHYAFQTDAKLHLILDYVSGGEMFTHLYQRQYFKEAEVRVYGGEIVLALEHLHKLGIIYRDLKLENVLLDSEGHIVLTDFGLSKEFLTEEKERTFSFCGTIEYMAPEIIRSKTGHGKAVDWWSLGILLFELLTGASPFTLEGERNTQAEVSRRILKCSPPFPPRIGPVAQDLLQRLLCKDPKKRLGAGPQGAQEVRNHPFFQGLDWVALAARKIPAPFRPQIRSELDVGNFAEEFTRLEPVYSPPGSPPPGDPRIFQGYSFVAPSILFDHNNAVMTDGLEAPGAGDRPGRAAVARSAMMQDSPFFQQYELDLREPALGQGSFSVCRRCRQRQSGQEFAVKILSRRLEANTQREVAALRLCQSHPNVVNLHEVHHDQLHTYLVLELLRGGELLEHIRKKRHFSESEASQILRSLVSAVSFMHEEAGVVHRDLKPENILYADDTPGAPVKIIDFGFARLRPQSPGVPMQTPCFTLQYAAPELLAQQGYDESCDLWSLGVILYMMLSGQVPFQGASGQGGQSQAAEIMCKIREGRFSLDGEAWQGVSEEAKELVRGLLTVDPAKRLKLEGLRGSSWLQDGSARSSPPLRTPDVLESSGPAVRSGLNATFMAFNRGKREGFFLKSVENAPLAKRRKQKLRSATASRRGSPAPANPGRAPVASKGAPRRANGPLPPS

O=C(Nc1ccc(Oc2ccc3[nH]c(NC(=O)c4ccco4)nc3c2)cc1)Nc1cc(C(F)(F)F)ccc1F
inhibition [1]: -3.62% | inhibition [2]: -0.4% | inhibition [3]: -3.05% | inhibition [4]: -2.64% | inhibition [5]: -3.47% | inhibition [6]: -4.94% | inhibition [7]: 0.72% | inhibition [8]: -4.1% | inhibition [9]: -0.48% | inhibition [10]: -4.51% | inhibition [11]: -0.11% | inhibition [12]: -0.59% | inhibition [13]: 1.48% | inhibition [14]: 2.67% | inhibition [15]: -0.96% | inhibition [16]: 1.79% | inhibition [17]: 1.72% | inhibition [18]: 5.67% | inhibition [19]: 14.2% | inhibition [20]: 58.4%

COC(=O)c1ccc2c(c1)C(=Cc1cc(Br)c(O)c(Br)c1)C(=O)N2
inhibition [1]: 0.91% | inhibition [2]: 0.66% | inhibition [3]: 0.67% | inhibition [4]: 1.05% | inhibition [5]: 1.09% | inhibition [6]: 2.88% | inhibition [7]: 7.82% | inhibition [8]: 43.5% | inhibition [9]: 12.8% | inhibition [10]: 28.4% | inhibition [11]: 5.51% | inhibition [12]: 5.34% | inhibition [13]: -0.51% | inhibition [14]: -0.15% | inhibition [15]: 7.14% | inhibition [16]: 12.2% | inhibition [17]: 2.52% | inhibition [18]: 6.18% | inhibition [19]: 1.57% | inhibition [20]: 3.47%

CC(C)c1ccc2c(c1)NC(=O)/C2=N/Nc1ccc(S(N)(=O)=O)cc1
inhibition [1]: -0.05% | inhibition [2]: -0.49% | inhibition [3]: -0.37% | inhibition [4]: 0.73% | inhibition [5]: -0.27% | inhibition [6]: 4.41% | inhibition [7]: -0.59% | inhibition [8]: -0.78% | inhibition [9]: 2.96% | inhibition [10]: -0.57% | inhibition [11]: 2.04% | inhibition [12]: -2.97% | inhibition [13]: -0.17% | inhibition [14]: -1.37% | inhibition [15]: -0.47% | inhibition [16]: -2.62% | inhibition [17]: 0.04% | inhibition [18]: -1.31% | inhibition [19]: -0.81% | inhibition [20]: -1.36%

c1ccc(Cc2nc3ccc(Nc4ncnc5ccccc45)cc3[nH]2)cc1
inhibition [1]: 0.62% | inhibition [2]: 0.65% | inhibition [3]: 1.38% | inhibition [4]: 1.4% | inhibition [5]: 1.19% | inhibition [6]: 0.88% | inhibition [7]: 3.39% | inhibition [8]: 3.05% | inhibition [9]: 0.46% | inhibition [10]: -1.96% | inhibition [11]: -0.57% | inhibition [12]: -0.25% | inhibition [13]: -0.96% | inhibition [14]: -0.17% | inhibition [15]: 2.76% | inhibition [16]: 4.26% | inhibition [17]: 0.49% | inhibition [18]: 2.83% | inhibition [19]: 0.76% | inhibition [20]: 2.79%

Cc1ccc2c(c1)/C(=N/Nc1ccc(S(N)(=O)=O)cc1)C(=O)N2
inhibition [1]: 0.76% | inhibition [2]: -0.7% | inhibition [3]: 2.19% | inhibition [4]: -0.04% | inhibition [5]: -1.25% | inhibition [6]: 0.38% | inhibition [7]: -0.52% | inhibition [8]: -1.05% | inhibition [9]: 0.29% | inhibition [10]: 4.95% | inhibition [11]: 0.22% | inhibition [12]: 1.3% | inhibition [13]: -0.79% | inhibition [14]: 1.36% | inhibition [15]: 0.95% | inhibition [16]: 1.23% | inhibition [17]: -1.41% | inhibition [18]: 2.32% | inhibition [19]: 0.52% | inhibition [20]: 2.59%

COc1cc(/C=N/Nc2ncnc3c2cnn3C(C)C)ccc1O
inhibition [1]: -0.05% | inhibition [2]: -2.56% | inhibition [3]: 0.47% | inhibition [4]: -1.58% | inhibition [5]: 0.98% | inhibition [6]: -1.46% | inhibition [7]: 4.24% | inhibition [8]: 77.6% | inhibition [9]: 1.66% | inhibition [10]: 7.37% | inhibition [11]: 0% | inhibition [12]: 0.03% | inhibition [13]: 0.84% | inhibition [14]: 0.35% | inhibition [15]: 2.8% | inhibition [16]: 3.54% | inhibition [17]: 2.2% | inhibition [18]: 1.83% | inhibition [19]: 1.17% | inhibition [20]: 2.21%
